BL2 CD40 inh: CD40 pathway inhibition in BL2 cells; BL2 NF-kB luciferase reporter, CD40L-induced, 4 h; inhibition, % at 10 µM; hit rate 0.94% among 83,000;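 active = mean inhibition of at least 50% with a set share of replicates also reaching that level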;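 note: 0% = neutral control wells and 100% = IKK inhibitor VII at 50 µM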
* hit, by the source's call; i = inactive; + = active, no number; [ ] = another dose, or the depositor's remark. The entries come from a sample that favours hits as a whole.

SMILES	BL2 CD40 inh
O=C(C[C@H]1C[C@@H]2c3cc(NC(=O)c4ccc5c(c4)OCO5)ccc3O[C@@H]2[C@H](CO)O1)NCc1ccccn1	-15.4[25 µM]
C[C@@H](NC(=O)[C@H]1[C@H](CO)[C@H]2Cn3c(cccc3=O)[C@H]2N1CC1CCCC1)c1ccccc1	-5.5
CN(C)CC(=O)Nc1ccc2c(c1)[C@H]1C[C@@H](CC(=O)N3CCCCC3)O[C@@H](CO)[C@H]1O2	-11.4[25 µM]
Cc1nc(C)c(C(=O)Nc2ncc([N+](=O)[O-])s2)o1	68.6*
O=C(CN1CCCCCC1)N1c2ccccc2C=Cc2ccccc21	24.6
COc1ccccc1S(=O)(=O)N[C@H]1CC[C@@H](CCn2cc(C3CCCC3)nn2)O[C@H]1CO	1.9
Cc1noc(C)c1S(=O)(=O)Nc1ccc2c(c1)C(=O)N([C@H](C)CO)C[C@@H](C)[C@H](CN(C)C(=O)Nc1cccc3ccccc13)OCCCC[C@@H](C)O2	75.2*[25 µM]
COc1ccc(C(=O)NCCN(C)C)c2nc3ccccc3cc12	i
CN(C)CC1CCC/C(=C\c2ccc(OC(=O)/C=C/c3ccccc3)cc2)C1=O (configuration not stated)	3.3
N#C[C@@H]1[C@H](c2ccc(C#CC3CCCCC3)cc2)[C@H](CO)N1C(=O)Nc1ccc(F)cc1	84.2*[25 µM]
COc1ccc2c3c(n(C)c2c1)[C@@H](CO)N(C(=O)c1ccccc1)CC31CCN(C(=O)c2ccccc2)CC1	5.2[25 µM]
C/C=C/c1ccc([C@H]2[C@@H](CO)N(C(C)=O)[C@H]2CN(C)C(=O)c2ccccn2)cc1	-1.4[25 µM]
CNC(=O)C1OC(n2cnc3c(NCc4cccc(I)c4)ncnc32)C(O)C1O (configuration not stated)	-5.3[25 µM]
CCSc1ccc(-c2cc(NC=O)c3ncc(-c4cccc(C(=O)N(C)C)c4)n3c2)cc1	51.3*
CN1CCN(C(=O)C[C@H]2CC[C@H]3[C@@H](COC[C@H](O)CN3C(=O)Nc3ccc4c(c3)OCO4)O2)CC1	-39.0[25 µM]
O=C(c1ccc(Nc2nccc(-c3cc4ccccc4s3)n2)cc1)N1CCC(N2CCCC2)CC1	68.3*[25 µM]
COc1ccc2c3c(n(C)c2c1)[C@H](CO)N(Cc1ccccc1Cl)CC31CCN(C(=O)CC2CC2)CC1	11.7[25 µM]
O=C(Nc1ccccc1)N1CCCCN2[C@@H](CO)[C@@H](c3ccc(C#Cc4ccccc4)cc3)[C@@H]2C1	28.3
CC(C)NC(=O)N1[C@H](CO)[C@@H]2c3ccccc3N(C(=O)C3CCCCC3)C[C@@H]21	0.6
O=C(NCC(F)(F)F)[C@@H]1[C@@H](CO)[C@@H]2Cn3c(ccc(-c4cccnc4)c3=O)[C@H]1N2Cc1ccccc1	0.7[25 µM]
CC(=O)c1cnc(-c2ccccc2Cl)s1	1.1
Cc1nc(-c2ccc(F)cc2)c(CC(=O)N(C)CC(=O)Nc2ccccc2Cl)s1	53.0*
O=C(CN1CCC(C(=O)c2ccc3c(c2)OCCO3)CC1)NC1CCCC1	15.7
CC=Cc1ccc2n(c1=O)C[C@@H]1[C@@H](CO)[C@H](C(=O)NCCc3cn(C)cn3)[C@H]2N1C(=O)CC1CC1 (mixture of isomers)	-6.4[25 µM]
COc1ccccc1S(=O)(=O)N1[C@@H]2CNC[C@H]1C2c1ccc(/C=C/c2ccccc2)cc1 (some centres not stated)	14.0[25 µM]
SMILES	BL2 CD40 inh
Cc1nc2ccccc2c(=O)n1CCN1CCOCC1	-3.8
CCCC#Cc1cnc2c(c1)C(=O)N([C@@H](C)CO)C[C@H](C)[C@H](CN(C)C(=O)Nc1cc(F)ccc1F)O2	-23.6[25 µM]
O=C(C1CCOCC1)N1CC(=O)N2[C@H](CO)[C@H](c3ccc(C#CCc4ccccc4)cc3)[C@@H]2C1	-10.7[25 µM]
COc1ccc(C=Cc2ccc3ccccc3n2)c(OC)c1	49.5*
C[C@H]1CN([C@@H](C)CO)S(=O)(=O)c2ccc(C#CC3CC3)cc2O[C@@H]1CN(C)C(=O)CN(C)C	-0.2[25 µM]
C[C@@H]1CN([C@H](C)CO)C(=O)c2cc(N(C)C)ccc2O[C@@H](C)CCCCO[C@@H]1CN(C)S(=O)(=O)c1cn(C)cn1	-17.3[25 µM]
COc1ccc(S(=O)(=O)Nc2ccc3c(c2)C(=O)N([C@H](C)CO)C[C@@H](C)[C@@H](CN(C)Cc2ccc(C(F)(F)F)cc2)OCCCC[C@H](C)O3)cc1	57.9*[25 µM]
CC(=O)Nc1cc(-c2cccc(C(=O)N(C)C)c2)cn2c(-c3ccccc3)cnc12	1.5
COc1ccc(S(=O)(=O)Nc2ccc3c(c2)C(=O)N([C@@H](C)CO)C[C@@H](C)[C@H](CN(C)Cc2ccc(C(F)(F)F)cc2)OCCCC[C@H](C)O3)cc1	28.0[25 µM]
COc1ccc(Cl)cc1N(C(C)C(=O)O)S(C)(=O)=O (configuration not stated)	-1.2
O=C1CN(S(=O)(=O)c2cccc(F)c2)C[C@@H]2[C@@H](c3ccc(C4=CCCC4)cc3)[C@H](CO)N12	-28.9[25 µM]
COc1ccc2oc(C(=O)NCCc3ccccc3)c(C)c2c1	58.0*
COc1ccc2c3c(n(C)c2c1)[C@H](CO)N(Cc1cccnc1)CC31CCN(C(=O)NC(C)C)CC1	3.2[25 µM]
CC1(C)CC(=O)C/C(=N/Nc2nc3ccccc3s2)C1	49.7*
O=C(C[C@H]1C[C@H]2c3cc(NC(=O)NC4CCCCC4)ccc3O[C@H]2[C@@H](CO)O1)NC1CCCCC1	4.7
N#C[C@@H]1[C@@H](c2ccc(C#Cc3cccnc3)cc2)[C@@H](CO)N1C(=O)NC1CCCCC1	19.8[25 µM]
c1ccc(CCSc2nccn2-c2ccccc2)cc1	+
COc1ccc(CNC(=O)C[C@@H]2CC[C@@H](NC(=O)Nc3ccc4c(c3)OCO4)[C@H](CO)O2)cc1	2.2
Nc1c(C(=O)N2CCCC2)sc2nc3c(cc12)CCCCCC3	-96.6
Fc1ccccc1CNCCC(Cc1ccccc1)c1ccc2c(c1)OCO2 (configuration not stated)	32.5*
c1ccc(-c2noc(-c3ccc4c(c3)OCO4)n2)nc1	75.4*
CC(=O)Nc1ccc2c(c1)CC(=O)N(C)C[C@@H](C)[C@H](CN(C)C(C)=O)O2	0.5
O=C1C=C(NCCc2cc(Br)c(O)c(Br)c2)C(=O)c2ncccc21	32.1
CC(=O)[C@@]1(O)CCC2C3CC[C@H]4C[C@@H](O)CC[C@]4(C)C3CC[C@@]21C (some centres not stated)	-3.9
COc1ccccc1NC(=O)N1[C@H](C#N)[C@@H](c2ccccc2)[C@@H]1CO	1.1[25 µM]
SMILES	BL2 CD40 inh
COc1ccc(CNC(=O)C[C@@H]2C[C@@H]3c4cc(NC(=O)NC5CCCC5)ccc4O[C@@H]3[C@H](CO)O2)cc1	1.5[25 µM]
C[C@H](CO)N1C[C@H](C)[C@@H](CN(C)Cc2ccc3c(c2)OCO3)Oc2ccc(NC(=O)Nc3ccc(C(F)(F)F)cc3)cc2C1=O	13.5
O=C(Nc1ccccc1Cl)N1[C@@H]2CNC[C@H]1C2c1ccc(-c2ccccc2)cc1 (some centres not stated)	3.7
CC(C)NC(=O)N(C)C[C@@H]1Oc2ccccc2C(=O)N(C)C[C@@H]1C	-4.1
Cc1nc(Nc2nc3ccccc3o2)nc(C)c1C	5.7
O=C(C[C@@H]1C[C@@H]2c3cc(NC(=O)NC4CCCC4)ccc3O[C@@H]2[C@H](CO)O1)NCc1ccccc1	-6.0
O=c1[nH]c(CSc2ccccn2)nc2ccccc12	-21.3
O=C(Nc1ccc2c(c1)[C@@H]1C[C@H](CC(=O)N3CCCCC3)O[C@@H](CO)[C@@H]1O2)NC1CCCCC1	-4.6[25 µM]
CN1CCCCN2[C@@H](CO)[C@H](c3ccc(-c4ccc(F)cc4)cc3)[C@@H]2C1	-14.3[25 µM]
CC(C)(C)[S@](=O)N1Cc2cc(C(=O)NCCN3CCCCC3)nc(-c3cccc(-c4cccc(C#N)c4)c3)c2[C@@H]1CCO	6.5
O=C(c1ccccn1)N1CC(=O)N2[C@H](CO)[C@H](c3ccc(C4=CCCC4)cc3)[C@@H]2C1	4.8[25 µM]
O=C(O)c1cccnc1SCCc1ccccc1	-58.4
CC(C)NC(=O)N1[C@H](C#N)[C@@H](c2ccc(C#CC3CCCCC3)cc2)[C@H]1CO	2.2
Cc1noc(C)c1S(=O)(=O)Nc1ccc2c(c1)C(=O)N([C@H](C)CO)C[C@H](C)[C@@H](CN(C)C(=O)Nc1cccc3ccccc13)OCCCC[C@@H](C)O2	0.4[25 µM]
O=C(C1CC1)N1CC[C@@H]2[C@@H](CO)Nc3ccc(-c4cccc(F)c4)cc3[C@@H]21	10.0
COc1ccc([C@H]2C/C=C\C[C@H](c3ccc(F)cc3)NC(=O)CCC(=O)N2)c(OC)c1	-4.4[25 µM]
COc1ccc(-c2ccc(C3[C@H]4CNC[C@@H]3N4C(=O)Nc3ccc(C(F)(F)F)cc3)cc2)cc1 (some centres not stated)	0.6
NS(=O)(=O)c1ccc(N/N=C/c2ccccn2)c([N+](=O)[O-])c1	2.3
C[C@H](CO)N1C[C@H](C)[C@@H](CN(C)Cc2ccncc2)Oc2ccc(NS(=O)(=O)c3ccc(F)cc3)cc2CC1=O	0.1[25 µM]
CC12C(=O)OC(=O)C1(C)C1CCC2O1 (configuration not stated)	74.2*[25 µM]

Bioassay records: PubChem BioAssay, Broad Institute
